# Laboratory results taken from ChEMBL document CHEMBL5598561, “ASAP - In vitro binding kinetics” (2024).
# Molecular target: Nonstructural protein 3 (Zika virus) (UniProt A0A024AXB9)
# Sequence (A0A024AXB9 as listed by the source): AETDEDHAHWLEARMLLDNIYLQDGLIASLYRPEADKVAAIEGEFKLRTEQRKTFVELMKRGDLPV
structure (smiles),measurement,setting,value
Nc1cc(Cl)cc(C(=O)Nc2ccc3c(c2)CNC3)c1N,pKD,"PRVABC59, Concentration 10.0 uM, Immobilization level 10000.0 pg/mm2, Rmax 26.0 pg/mm2, ka 624754.243 M-1s-1, kd 0.161 1/s",6.59
same,pKD,"PRVABC59, Concentration 10.0 uM, Immobilization level 12000.0 pg/mm2, Rmax 44.0 pg/mm2, ka 261141.936 M-1s-1, kd 1.029 1/s",5.4
same,pKD,"PRVABC59, Concentration 10.0 uM, Immobilization level 13000.0 pg/mm2, Rmax 23.0 pg/mm2, ka 816818.479 M-1s-1, kd 0.326 1/s",6.4
O=C(Nc1ccc2c(n1)CNC2)c1cc(Cl)cc2[nH]ncc12,pKD,"PRVABC59, Concentration 10.0 uM, Immobilization level 3900.0 pg/mm2, Rmax 29.0 pg/mm2, ka 330423.124 M-1s-1, kd 0.318 1/s",6.02
same,pKD,"PRVABC59, Concentration 10.0 uM, Immobilization level 4900.0 pg/mm2, Rmax 43.0 pg/mm2, ka 188485.066 M-1s-1, kd 0.307 1/s",5.79
same,pKD,"PRVABC59, Concentration 10.0 uM, Immobilization level 5500.0 pg/mm2, Rmax 45.0 pg/mm2, ka 189855.655 M-1s-1, kd 0.314 1/s",5.78
same,pKD,"PRVABC59, Concentration 10.0 uM, Immobilization level 10000.0 pg/mm2, Rmax 55.0 pg/mm2, ka 105317.175 M-1s-1, kd 0.527 1/s",5.3
same,pKD,"PRVABC59, Concentration 10.0 uM, Immobilization level 12000.0 pg/mm2, Rmax 96.0 pg/mm2, ka 37343.204 M-1s-1, kd 0.288 1/s",5.11
same,pKD,"PRVABC59, Concentration 10.0 uM, Immobilization level 13000.0 pg/mm2, Rmax 49.0 pg/mm2, ka 130791.962 M-1s-1, kd 0.347 1/s",5.58
N#C[C@H](Nc1ccc2c(c1)CNC2)c1cc(Cl)cc(C2CC2)c1,pKD,"PRVABC59, Concentration 10.0 uM, Immobilization level 10000.0 pg/mm2, Rmax 28.0 pg/mm2, ka 179746.524 M-1s-1, kd 1.36 1/s",5.12
same,pKD,"PRVABC59, Concentration 10.0 uM, Immobilization level 12000.0 pg/mm2, Rmax 42.0 pg/mm2, ka 91353.604 M-1s-1, kd 0.386 1/s",5.37
same,pKD,"PRVABC59, Concentration 10.0 uM, Immobilization level 13000.0 pg/mm2, Rmax 52.0 pg/mm2, ka 98756.182 M-1s-1, kd 0.944 1/s",5.02
COc1cc(Br)cc(C(=O)Nc2ccc3c(c2)CNC3)c1,pKD,"PRVABC59, Concentration 10.0 uM, Immobilization level 3900.0 pg/mm2, Rmax 30.0 pg/mm2, ka 1022660.121 M-1s-1, kd 0.519 1/s",6.29
same,pKD,"PRVABC59, Concentration 10.0 uM, Immobilization level 4900.0 pg/mm2, Rmax 37.0 pg/mm2, ka 628733.109 M-1s-1, kd 0.436 1/s",6.16
same,pKD,"PRVABC59, Concentration 10.0 uM, Immobilization level 5500.0 pg/mm2, Rmax 32.0 pg/mm2, ka 715576.018 M-1s-1, kd 0.434 1/s",6.22
same,pKD,"PRVABC59, Concentration 10.0 uM, Immobilization level 10000.0 pg/mm2, Rmax 31.0 pg/mm2, ka 878454.345 M-1s-1, kd 0.618 1/s",6.15
same,pKD,"PRVABC59, Concentration 10.0 uM, Immobilization level 12000.0 pg/mm2, Rmax 51.0 pg/mm2, ka 505054.059 M-1s-1, kd 0.503 1/s",6
same,pKD,"PRVABC59, Concentration 10.0 uM, Immobilization level 13000.0 pg/mm2, Rmax 45.0 pg/mm2, ka 775706.649 M-1s-1, kd 0.539 1/s",6.16
O=C(Nc1ccc2c(c1)CNC2)c1cccc2[nH]ncc12,pKD,"PRVABC59, Concentration 10.0 uM, Immobilization level 10000.0 pg/mm2, Rmax 19.0 pg/mm2, ka 1068955.381 M-1s-1, kd 0.689 1/s",6.19
same,pKD,"PRVABC59, Concentration 10.0 uM, Immobilization level 12000.0 pg/mm2, Rmax 37.0 pg/mm2, ka 703955.922 M-1s-1, kd 0.285 1/s",6.39
same,pKD,"PRVABC59, Concentration 10.0 uM, Immobilization level 13000.0 pg/mm2, Rmax 29.0 pg/mm2, ka 931164.005 M-1s-1, kd 0.45 1/s",6.32
COCCNC(=O)[C@H](Nc1ccc2c(c1)CNC2)c1cc(Cl)cc(C2CC2)c1,pKD,"PRVABC59, Concentration 10.0 uM, Immobilization level 10000.0 pg/mm2, Rmax 39.0 pg/mm2, ka 617826.514 M-1s-1, kd 0.092 1/s",6.83
same,pKD,"PRVABC59, Concentration 10.0 uM, Immobilization level 12000.0 pg/mm2, Rmax 47.0 pg/mm2, ka 381252.779 M-1s-1, kd 0.077 1/s",6.7
same,pKD,"PRVABC59, Concentration 10.0 uM, Immobilization level 13000.0 pg/mm2, Rmax 46.0 pg/mm2, ka 474021.576 M-1s-1, kd 0.094 1/s",6.7
O=C(Nc1ccc2c(c1)[C@H]1CC[C@H]2N1)c1cc(Cl)cc2[nH]ncc12,pKD,"PRVABC59, Concentration 10.0 uM, Immobilization level 3900.0 pg/mm2, Rmax 29.0 pg/mm2, ka 207440.056 M-1s-1, kd 1.881 1/s",5.04
same,pKD,"PRVABC59, Concentration 10.0 uM, Immobilization level 4900.0 pg/mm2, Rmax 21.0 pg/mm2, ka 356637.156 M-1s-1, kd 1.239 1/s",5.46
same,pKD,"PRVABC59, Concentration 10.0 uM, Immobilization level 5500.0 pg/mm2, Rmax 38.0 pg/mm2, ka 209576.876 M-1s-1, kd 1.619 1/s",5.11
same,pKD,"PRVABC59, Concentration 10.0 uM, Immobilization level 10000.0 pg/mm2, Rmax 35.0 pg/mm2, ka 240196.621 M-1s-1, kd 1.957 1/s",5.09
same,pKD,"PRVABC59, Concentration 10.0 uM, Immobilization level 12000.0 pg/mm2, Rmax 27.0 pg/mm2, ka 216801.208 M-1s-1, kd 1.112 1/s",5.29
same,pKD,"PRVABC59, Concentration 10.0 uM, Immobilization level 13000.0 pg/mm2, Rmax 42.0 pg/mm2, ka 287948.566 M-1s-1, kd 1.743 1/s",5.22
O=C(Nc1ccc2c(c1)CNC2)c1cc(Br)cc2c1OCO2,pKD,"PRVABC59, Concentration 10.0 uM, Immobilization level 10000.0 pg/mm2, Rmax 23.0 pg/mm2, ka 221801.012 M-1s-1, kd 2.02 1/s",5.04
same,pKD,"PRVABC59, Concentration 10.0 uM, Immobilization level 12000.0 pg/mm2, Rmax 42.0 pg/mm2, ka 116147.62 M-1s-1, kd 1.164 1/s",5
same,pKD,"PRVABC59, Concentration 10.0 uM, Immobilization level 13000.0 pg/mm2, Rmax 30.0 pg/mm2, ka 164731.302 M-1s-1, kd 1.67 1/s",4.99
CCc1cc(Cl)cc(C(=O)Nc2ccc3c(c2)CNC3)c1,pKD,"PRVABC59, Concentration 10.0 uM, Immobilization level 10000.0 pg/mm2, Rmax 7.0 pg/mm2, ka 456970.038 M-1s-1, kd 1.322 1/s",5.54
same,pKD,"PRVABC59, Concentration 10.0 uM, Immobilization level 12000.0 pg/mm2, Rmax 55.0 pg/mm2, ka 33985.237 M-1s-1, kd 0.743 1/s",4.66
same,pKD,"PRVABC59, Concentration 10.0 uM, Immobilization level 13000.0 pg/mm2, Rmax 17.0 pg/mm2, ka 179212.289 M-1s-1, kd 1.129 1/s",5.2
O=C(Nc1cc(Cl)cc(C(=O)Nc2ccc3c(c2)CNC3)c1)OCc1ccccc1,pKD,"PRVABC59, Concentration 1.0 uM, Immobilization level 3900.0 pg/mm2, Rmax 38.0 pg/mm2, ka 196121.646 M-1s-1, kd 0.113 1/s",6.24
same,pKD,"PRVABC59, Concentration 1.0 uM, Immobilization level 4900.0 pg/mm2, Rmax 45.0 pg/mm2, ka 144681.299 M-1s-1, kd 0.064 1/s",6.35
same,pKD,"PRVABC59, Concentration 1.0 uM, Immobilization level 4900.0 pg/mm2, Rmax 45.0 pg/mm2, ka 172692.705 M-1s-1, kd 0.081 1/s",6.33
same,pKD,"PRVABC59, Concentration 1.0 uM, Immobilization level 5500.0 pg/mm2, Rmax 49.0 pg/mm2, ka 194075.024 M-1s-1, kd 0.087 1/s",6.35
same,pKD,"PRVABC59, Concentration 1.0 uM, Immobilization level 5500.0 pg/mm2, Rmax 54.0 pg/mm2, ka 112858.156 M-1s-1, kd 0.052 1/s",6.33
same,pKD,"PRVABC59, Concentration 10.0 uM, Immobilization level 3900.0 pg/mm2, Rmax 44.0 pg/mm2, ka 164681.147 M-1s-1, kd 0.126 1/s",6.12
CNC(=O)[C@H](Nc1ccc2c(c1)CNC2)c1cc(Cl)cc(C2CC2)c1,pKD,"PRVABC59, Concentration 10.0 uM, Immobilization level 10000.0 pg/mm2, Rmax 21.0 pg/mm2, ka 735105.2 M-1s-1, kd 0.212 1/s",6.54
same,pKD,"PRVABC59, Concentration 10.0 uM, Immobilization level 12000.0 pg/mm2, Rmax 44.0 pg/mm2, ka 423211.762 M-1s-1, kd 0.126 1/s",6.53
same,pKD,"PRVABC59, Concentration 10.0 uM, Immobilization level 13000.0 pg/mm2, Rmax 34.0 pg/mm2, ka 634638.949 M-1s-1, kd 0.171 1/s",6.57
O=C(Nc1ccc2c(c1)CNC2)c1cc(Cl)cc2c1CCC2,pKD,"PRVABC59, Concentration 10.0 uM, Immobilization level 10000.0 pg/mm2, Rmax 25.0 pg/mm2, ka 106816.236 M-1s-1, kd 0.472 1/s",5.36
same,pKD,"PRVABC59, Concentration 10.0 uM, Immobilization level 12000.0 pg/mm2, Rmax 64.0 pg/mm2, ka 30866.003 M-1s-1, kd 0.225 1/s",5.14
same,pKD,"PRVABC59, Concentration 10.0 uM, Immobilization level 13000.0 pg/mm2, Rmax 31.0 pg/mm2, ka 79832.742 M-1s-1, kd 0.384 1/s",5.32
Cc1cc(NC(=O)c2cc(Cl)cc3[nH]ncc23)ccc1N1CCNCC1,pKD,"PRVABC59, Concentration 10.0 uM, Immobilization level 10000.0 pg/mm2, Rmax 68.0 pg/mm2, ka 142841.774 M-1s-1",4.45
same,pKD,"PRVABC59, Concentration 10.0 uM, Immobilization level 12000.0 pg/mm2, Rmax 26.0 pg/mm2, ka 204393.234 M-1s-1, kd 2.532 1/s",4.91
same,pKD,"PRVABC59, Concentration 10.0 uM, Immobilization level 13000.0 pg/mm2, Rmax 38.0 pg/mm2, ka 209487.853 M-1s-1, kd 3.706 1/s",4.75
O=C(Nc1ccc2c(c1)CNC2)c1cc(F)cc2[nH]nnc12,pKD,"PRVABC59, Concentration 10.0 uM, Immobilization level 10000.0 pg/mm2, Rmax 22.0 pg/mm2, ka 162374.237 M-1s-1, kd 0.724 1/s",5.35
same,pKD,"PRVABC59, Concentration 10.0 uM, Immobilization level 12000.0 pg/mm2, Rmax 50.0 pg/mm2, ka 32556.979 M-1s-1, kd 0.41 1/s",4.9
same,pKD,"PRVABC59, Concentration 10.0 uM, Immobilization level 13000.0 pg/mm2, Rmax 48.0 pg/mm2, ka 67317.145 M-1s-1, kd 0.674 1/s",5
O=C(Nc1ccc2c(c1)CNC2)c1cc(Br)cc2ccccc12,pKD,"PRVABC59, Concentration 10.0 uM, Immobilization level 10000.0 pg/mm2, Rmax 20.0 pg/mm2, ka 1054680.734 M-1s-1, kd 0.691 1/s",6.18
same,pKD,"PRVABC59, Concentration 10.0 uM, Immobilization level 12000.0 pg/mm2, Rmax 63.0 pg/mm2, ka 507441.603 M-1s-1, kd 0.463 1/s",6.04
same,pKD,"PRVABC59, Concentration 10.0 uM, Immobilization level 13000.0 pg/mm2, Rmax 45.0 pg/mm2, ka 357590.388 M-1s-1, kd 0.673 1/s",5.72
CCc1nc2c(C(=O)Nc3ccc4c(c3)CNC4)cc(Br)cc2[nH]1,pKD,"PRVABC59, Concentration 10.0 uM, Immobilization level 10000.0 pg/mm2, Rmax 30.0 pg/mm2, ka 310193.647 M-1s-1, kd 0.373 1/s",5.92
same,pKD,"PRVABC59, Concentration 10.0 uM, Immobilization level 12000.0 pg/mm2, Rmax 36.0 pg/mm2, ka 171120.142 M-1s-1, kd 0.256 1/s",5.83
same,pKD,"PRVABC59, Concentration 10.0 uM, Immobilization level 13000.0 pg/mm2, Rmax 31.0 pg/mm2, ka 250565.843 M-1s-1, kd 0.327 1/s",5.88
